Test results taken from the supplement of paper PMC4709259.
Where a name gives a salt, the structure may show the parent alone. ± gives the standard deviation.

Tests used:
Jurkat [1] = assay: mean cell size (FSC-A) relative to DMSO control (fraction of control); higher = larger cells; settings: 48 h
In short: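 Jurkat cells seeded at 600 cells/µl were incubated 1 h, then exposed for 48h to the Enzo Screen-Well FDA Approved Drug Library v2.0 at 25µM in 0.9% (v/v) final DMSO. Drugs that cut counts below 20% of controls were diluted 10-fold and retested, down to 25nM. Cell count and mean cell size (forward scatter area) were read on an Accuri C6 flow cytometer, relative to solvent-only controls. Plates held 6-12 controls; values are means of 3 biological replicates.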

Jurkat [2] = assay: cell count relative to DMSO control (fraction of control); higher = more cells (less growth inhibition); settings: 48 h

Compound	mean cell size (Jurkat [1])	cell count (Jurkat [2])
O=P1(NCCCl)OCCCN1CCCl (stereo not given) [Ifosfamide] (concentration: 25 µM)	0.938 ± 0.026	0.372 ± 0.12
CN(C)C(=O)Oc1ccc[n+](C)c1 [Pyridostigmine Bromide] (concentration: 25 µM)	0.986 ± 0.027	0.651 ± 0.11
CCN(C)C(=O)Oc1cccc([C@H](C)N(C)C)c1 [Rivastigmine Tartrate] (concentration: 25 µM)	1.01 ± 0.022	0.843 ± 0.13
CCCCCCC(=O)O[C@H]1CC[C@H]2[C@@H]3CCC4=CC(=O)CC[C@]4(C)[C@H]3CC[C@]12C [Testosterone Enanthate] (concentration: 25 µM)	0.954 ± 0.047	0.703 ± 0.12
Cc1cccc([C@H](C)c2c[nH]cn2)c1C [Dexmedetomidine·HCl] (concentration: 25 µM)	0.942 ± 0.06	0.375 ± 0.13
CC(C)c1cccc(C(C)C)c1O [Propofol] (concentration: 25 µM)	0.972 ± 0.025	1.11 ± 0.027
Cn1c(CCCC(=O)O)nc2cc(N(CCCl)CCCl)ccc21 [Bendamustine·HCl] (concentration: 25 µM)	1.26 ± 0.022	0.2666 ± 0.00052
CC(NC(C)(C)C)C(=O)c1cccc(Cl)c1 (stereo not given) [Bupropion] (concentration: 25 µM)	0.935 ± 0.011	0.696 ± 0.15
CC(C)N(CCC(C(N)=O)(c1ccccc1)c1ccccn1)C(C)C (stereo not given) [Disopyramide] (concentration: 25 µM)	0.985 ± 0.041	0.733 ± 0.14
O=C1Nc2ccc(Cl)cc2C(c2ccccc2Cl)=NC1O (stereo not given) [Lorazepam] (concentration: 25 µM)	0.927 ± 0.03	0.912 ± 0.056
CC1C=CC=CCCC=CC=CC=CC=CC(OC2OC(C)C(O)C(N)C2O)CC2OC(O)(CC(O)C(O)CCC(O)CC(O)CC(O)CC(=O)OC(C)C(C)C1O)CC(O)C2C(=O)O (stereo not given) [Nystatin] (concentration: 25 µM)	0.8944 ± 0.0084	0.729 ± 0.11
CN1[C@@H]2C[C@@H](OC(=O)[C@H](CO)c3ccccc3)C[C@H]1[C@@H]1O[C@@H]12 [Scopolamine·HBr] (concentration: 25 µM)	1 ± 0.061	0.608 ± 0.1
CN1[C@@H]2CC[C@H]1C[C@@H](OC(=O)C(CO)c1ccccc1)C2 (stereo not given in full) [Atropine Sulfate Monohydrate] (concentration: 25 µM)	0.974 ± 0.017	0.677 ± 0.057
Nc1ccncc1 [Dalfampridine (4-Aminopyridine)] (concentration: 25 µM)	0.999 ± 0.044	0.646 ± 0.16
C=CCN1CC[C@]23c4c5ccc(O)c4O[C@H]2C(=O)CC[C@@]3(O)[C@H]1C5 [Naloxone·HCl] (concentration: 25 µM)	0.947 ± 0.018	0.96 ± 0.071
CN(C)[C@@H]1C(=O)C(C(N)=O)=C(O)[C@@]2(O)C(=O)C3=C(O)c4c(O)cccc4[C@@](C)(O)[C@H]3[C@H](O)[C@@H]12 [Oxytetracycline·HCl] (concentration: 25 µM)	0.894 ± 0.014	0.884 ± 0.1
NCC(CC(=O)O)c1ccc(Cl)cc1 (stereo not given) [Baclofen] (concentration: 25 µM)	0.985 ± 0.044	0.555 ± 0.08
N[C@@H]1C[C@H]1c1ccccc1.N[C@H]1C[C@@H]1c1ccccc1 [Tranylcypromine Hemisulfate] (concentration: 25 µM)	0.926 ± 0.0078	0.931 ± 0.063
C[C@]12CC[C@@H]3c4ccc(OC(=O)N(CCCl)CCCl)cc4CC[C@H]3[C@@H]1CC[C@@H]2OP(=O)(O)O [Estramustine Phosphate·Na] (concentration: 25 µM)	0.958 ± 0.045	0.781 ± 0.051
NCCCNCCSP(=O)(O)O [Amifostine] (concentration: 25 µM)	0.95 ± 0.036	0.8 ± 0.12
CC(C)C[C@H](CN)CC(=O)O [Pregabalin] (concentration: 25 µM)	1.03 ± 0.02	0.592 ± 0.12
CN1C(=O)C(O)N=C(c2ccccc2)c2cc(Cl)ccc21 (stereo not given) [Temazepam] (concentration: 25 µM)	0.805 ± 0.037	0.916 ± 0.032
N.N.[Cl][Pt][Cl] [Cisplatin (Cis-Diamineplatinum(Ii) Dichloride )] (concentration: 25 µM)	1.043 ± 0.0024	0.895 ± 0.045
O=[N+]([O-])O[C@H]1CO[C@H]2[C@@H]1OC[C@H]2O[N+](=O)[O-] [Isosorbide Dinitrate] (concentration: 25 µM)	0.945 ± 0.023	1.04 ± 0.081
CN1C(=O)CN=C(c2ccccc2)c2cc(Cl)ccc21 [Diazepam] (concentration: 25 µM)	0.911 ± 0.048	0.925 ± 0.098
